Results reported in PubChem BioAssay (NCI).
About 83,000 compounds went through this panel and 20% of them were active in at least one assay; those are over-represented in the sample as a whole.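 Values shown are percent growth following 48 h exposure of cells in 96-well plates to a single concentration of compound; below 10 was considered active.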 Active and inactive are the calls of the source.

Tested on: NCI-H522 lung
Test: NCI-60 one-dose screen, 48 h (100 = growth as untreated, 0 = no growth, -100 = all killed)
Details: 10 µM unless noted

| SMILES | growth |
| --- | --- |
| COc1cc(C=O)ccc1OC1OC(COC(C)=O)C(OC(C)=O)C(OC(C)=O)C1OC(C)=O (configuration not stated) | 104% (inactive) |
| CC1=CCC(OC(=O)C(C)(O)CCC(O)(C(=O)OC2(C)C=CC(O)(C(C)C)CC2)C(C)C)(C(C)C)CC1 (configuration not stated) | 93.7% (inactive) |
| CC(=O)Nc1cccc(-c2ccc3c(c2)NC(=O)/C3=C\c2ccc[nH]2)c1 | 16.6% (inactive) |
| CC(C)(C)c1ccc(NS(=O)(=O)c2ccc3nc(NC(=O)c4cnccn4)[nH]c3c2)cc1 | 20.4% (inactive) |
| CC(C)(C)c1cc(/C=N/NC(=O)c2ccccc2NC(=O)c2cccs2)c(O)c(C(C)(C)C)c1 | 27.8% (inactive) |
| C#CCNC(=O)[C@H](Cc1ccccc1)NC(=O)[C@]12CC[C@@H](C(=C)C)[C@@H]1[C@H]1CC[C@@H]3[C@@]4(C)CCC(=O)C(C)(C)[C@@H]4CC[C@@]3(C)[C@]1(C)CC2 | 52.6% (inactive) |
| CCCCCCNC(=O)Oc1ccc(/C(=C(\C)c2ccccc2)c2ccc(OCCCN(C)C)cc2)cc1 | 88.9% (inactive) |
| CC(=O)Nc1ccc(-c2ccc3c(c2)NC(=O)/C3=C\c2ccc[nH]2)cc1 | 59.3% (inactive) |
| CCCCOc1ccc(/C=N/Nc2cc(C)nc3ccc(Br)cc23)cc1 | 76.9% (inactive) |
| COc1cc(/C(C)=C(\c2ccc(Cl)cc2)c2ccc(OCCN(C)C)cc2)ccc1F | 80.2% (inactive) |
| O=C(/C=C/c1ccc(Cl)cc1)c1ccc(NC(=O)N2CCN(c3cc4c(cc3F)c(=O)c(C(=O)O)cn4C3CC3)CC2)cc1 | 66.9% (inactive) |
| O=C(c1nc2ccccc2[nH]1)C1C(c2ccc(Cl)cc2)C2CC3CCCC[C@H]3N2[C@@]12C(=O)Nc1cc(Cl)ccc12 (some centres not stated) | 56.4% (inactive) |
